Experiment [1] deals with Human papillomavirus type 1a protein E7 (residues 44-93). The experiment in a line: small molecules binding HPV E7 44-93 – biochemical, small-molecule microarray, residues 44-93, 635 nm fluorescence, primary screen (AID 1108).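 Also: E7 fragment applied at 1 µg/mL in TBST for 1 h at 4 C; score combines spot fluorescence with its signal to noise ratio.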 Conditions: fluorescence 635 nm, higher = more signal.
Experiment [2] can be described thus: hepatitis C replication reporter changes, two-sided – Huh7 cells, luciferase reporter, HCV replication inhibitor project, primary screen (AID 1109).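 Also: huh7 hepatoma cells harbouring a luciferase neomycin HCV replicon reporter; luciferase luminescence as measure of HCV replicon replication; test concentration not given here.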 The note with it: Huh7 HCV replicon luciferase reporter, 48 h; higher = more signal. (A reporter such as luciferase makes a cellular process visible.)
In experiment [3] the target is Left-right determination factor 2 (Homo sapiens) (UniProt O00292). The experiment in a line: small molecules binding LEFTY2 protein – biochemical, small-molecule microarray, 635 nm fluorescence scan, primary screen (AID 1110). Conditions: higher = more signal.
Chain of Left-right determination factor 2 (Homo sapiens) (O00292 whole entry, looked up): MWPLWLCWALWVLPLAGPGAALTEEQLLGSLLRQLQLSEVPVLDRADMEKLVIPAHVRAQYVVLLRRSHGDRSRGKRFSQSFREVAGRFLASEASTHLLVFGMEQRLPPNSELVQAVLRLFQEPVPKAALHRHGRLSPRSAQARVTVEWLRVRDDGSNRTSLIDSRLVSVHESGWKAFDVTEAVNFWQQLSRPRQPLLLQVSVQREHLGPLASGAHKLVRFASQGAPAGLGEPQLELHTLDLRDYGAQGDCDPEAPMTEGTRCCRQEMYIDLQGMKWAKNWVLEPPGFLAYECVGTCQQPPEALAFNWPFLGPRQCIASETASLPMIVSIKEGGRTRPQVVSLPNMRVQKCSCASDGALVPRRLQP
Experiment [4] deals with Calmodulin-1 (Homo sapiens) (UniProt P0DP23). Kind of experiment: small molecules binding calmodulin-1 with EGTA – biochemical, small-molecule microarray, Cy5-labelled CALM1, profiling panel (AID 1111).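 Also: labelled calmodulin applied in Tris saline Tween buffer holding calcium plus EGTA and DTT.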 The note with it: Cy5-CALM1 binding fluorescence, higher = more signal.
Experiment [5] shares this target. The experiment in a line: small molecules binding Ca-loaded calmodulin-1 – biochemical, small-molecule microarray, Cy5-labelled CALM1, plus calcium, artefact control for SMM control-protein annotation, profiling panel (AID 1112).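 Also: score merges spot fluorescence with signal to noise from triplicate slides.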 Conditions: Cy5-CALM1 binding fluorescence, higher = more signal.
Experiment [6] can be described thus: probe aWnt5a binding to arrayed compounds – biochemical, biotinylated probe, 635/667 nm fluorescence, primary screen (AID 1113).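 Also: score merges 667 nm fluorescence intensity with signal-to-noise per printed feature.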 Conditions: small-molecule microarray, higher = more signal.
A short description of experiment [7]: probe aShh binding to arrayed compounds – biochemical, biotinylated probe, 635/667 nm fluorescence, primary screen (AID 1114).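 Also: probe is biotin-labelled aShh protein from a stem cell growth factor screen; measures binding of labelled protein to compounds printed on the slide; score merges feature fluorescence at 667 nm with signal-to-noise.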 Conditions: small-molecule microarray, higher = more signal.
Experiment [8] is described as follows: probe aNog binding to arrayed compounds – biochemical, biotinylated probe, 635/667 nm fluorescence, primary screen (AID 1115).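 Also: probe is biotinylated aNog protein used at 0.15 µg/mL for 1 h at 4 C; z-score combines 667 nm fluorescence of each spot with its signal to noise.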 The note with it: small-molecule microarray, higher = more signal.
In experiment [9] the target is Torsin-1A-interacting protein 1 (Homo sapiens) (UniProt Q5JTV8). The experiment in a line: compound microarray binding of lysate hLAP1 – cell lysate, small-molecule microarray, COS7 lysate, 635/667 nm fluorescence, primary screen (AID 1116). Conditions: 635 nm fluorescence, higher = more signal.
Chain of Torsin-1A-interacting protein 1 (Homo sapiens) (Q5JTV8 whole entry, looked up): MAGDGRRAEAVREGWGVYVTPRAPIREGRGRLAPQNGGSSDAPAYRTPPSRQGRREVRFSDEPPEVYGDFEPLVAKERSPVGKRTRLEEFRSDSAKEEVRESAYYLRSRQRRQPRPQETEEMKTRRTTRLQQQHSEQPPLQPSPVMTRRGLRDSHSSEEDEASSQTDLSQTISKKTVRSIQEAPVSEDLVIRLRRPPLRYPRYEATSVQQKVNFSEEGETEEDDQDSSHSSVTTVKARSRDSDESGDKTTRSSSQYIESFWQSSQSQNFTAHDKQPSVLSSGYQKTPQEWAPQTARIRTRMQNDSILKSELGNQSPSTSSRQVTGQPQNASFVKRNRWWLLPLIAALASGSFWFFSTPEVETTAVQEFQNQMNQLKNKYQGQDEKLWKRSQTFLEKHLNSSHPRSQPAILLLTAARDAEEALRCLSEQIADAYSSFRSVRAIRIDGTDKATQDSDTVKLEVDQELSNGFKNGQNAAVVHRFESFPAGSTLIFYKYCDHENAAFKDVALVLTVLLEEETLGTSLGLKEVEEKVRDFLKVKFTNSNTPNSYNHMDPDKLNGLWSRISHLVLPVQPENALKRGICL
The target in experiment [10] is Alpha-bungarotoxin (Bungarus multicinctus) (UniProt P60615). The experiment in a line: compounds binding labelled alpha-BTX control protein – biochemical, small-molecule microarray, Alexa647 label, 635/667 nm fluorescence, artefact control for SMM control protein annotation, profiling panel (AID 1117). Conditions: alpha-BTX-A647 binding fluorescence, higher = more signal.
Chain of Alpha-bungarotoxin (Bungarus multicinctus) (P60615 whole entry, looked up): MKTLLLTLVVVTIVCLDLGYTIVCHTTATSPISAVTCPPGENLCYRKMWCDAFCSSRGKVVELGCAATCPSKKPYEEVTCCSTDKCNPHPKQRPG

Experiment [11] has as its target Albumin (Bos taurus) (UniProt P02769). Kind of experiment: compounds binding labelled BSA control protein – biochemical, small-molecule microarray, Alexa647 label, 635/667 nm fluorescence, artefact control for SMM control protein annotation, profiling panel (AID 1118).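 Also: score merges 667 nm emission intensity and signal-to-noise per printed compound spot.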 Conditions: BSA-A647 binding, fluorescence 635 nm, higher = more signal.
Experiment [12] is described as follows: probe aXIP binding to arrayed compounds – biochemical, NeuroSMM set, 635/667 nm fluorescence, primary screen (AID 1119).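 Also: probe is the protein aXip251-270 applied at 1 µg/mL to compound-printed slides; binding of probe to printed compounds measured as 667 nm fluorescence plus signal to noise.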 The note with it: small-molecule microarray, higher = more signal, called active from +8 up or from −8 down.
A short description of experiment [13]: probe aNOTCH3 binding on compound microarray – biochemical, small-molecule microarray, 635/667 nm fluorescence, primary screen (AID 1120).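 Also: probe is a biotin-tagged antibody raised against NOTCH3 rather than NOTCH3 protein; score merges spot fluorescence near 667 nm with spot signal to noise.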 The note with it: higher = more signal.
Experiment [14] in a line: probe aNOTCH2 binding on compound microarray – biochemical, small-molecule microarray, 635/667 nm fluorescence, primary screen (AID 1121).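 Also: score merges feature fluorescence read at 667 nm with its signal to noise.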 Conditions: higher = more signal.
The target of experiment [15] is Carbonic anhydrase 2 (Homo sapiens) (UniProt P00918). The experiment in a line: compounds binding carbonic anhydrase 2 – biochemical, small-molecule microarray, Alexa647-labelled CAII, profiling panel (AID 1122). Conditions: CAII-A647 binding fluorescence, higher = more signal.
Experiment [16] is described as follows: COS7 lysate on small-molecule microarray, probe aHis, 635 nm (AID 1123).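 Also: z-score combines 667nm fluorescence intensity with signal-to-noise per printed compound spot.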 Conditions: COS7 cell lysate, fluorescence, higher = more signal.
The nature of experiment [17]: probe aLAP1 signal on lysate-treated microarray – cell lysate, small-molecule microarray, COS7 lysate, primary screen (AID 1124).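 Also: lysate comes from COS7 cells expressing LAP1 and is applied at 0.3 µg/mL; score merges spot fluorescence near 667 nm with signal-to-noise over triplicate slides.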 The note with it: probe aLAP1, fluorescence, higher = more signal.
Experiment [18] relates to Sam68 (KHDRBS1). The experiment in a line: compounds binding KHDRBS1 protein – biochemical, small-molecule microarray, 635 nm fluorescence, primary screen (AID 1125).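 Also: score merges 667 nm channel intensity with signal to noise over triplicate slides.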 The note with it: higher = more signal.
Experiment [19] concerns Chordin-like protein 2 (CHRDL2). The experiment in a line: compounds binding chordin-like 2 – biochemical, small-molecule microarray, 635 nm fluorescence, primary screen (AID 1126).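 Also: printed compound slides probed with Chrdl2 protein at 4 µg/mL for 1 h at 4 C; score merges 667 nm emission intensity with signal to noise over three replicate slides.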 Conditions: fluorescence 635 nm, higher = more signal.
For experiment [20], the target named is Concanavalin-A (Canavalia ensiformis) (UniProt P02866). The experiment in a line: compounds binding concanavalin A lectin – biochemical, small-molecule microarray, Alexa647 label, 635 nm, artefact control for SMM control protein annotation, primary screen (AID 1127).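 Also: z combines 667 nm emission intensity with signal-to-noise across three replicate slides.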 The note with it: ConA-A647 binding fluorescence, higher = more signal.
Chain of Concanavalin-A (Canavalia ensiformis) (P02866 whole entry, looked up): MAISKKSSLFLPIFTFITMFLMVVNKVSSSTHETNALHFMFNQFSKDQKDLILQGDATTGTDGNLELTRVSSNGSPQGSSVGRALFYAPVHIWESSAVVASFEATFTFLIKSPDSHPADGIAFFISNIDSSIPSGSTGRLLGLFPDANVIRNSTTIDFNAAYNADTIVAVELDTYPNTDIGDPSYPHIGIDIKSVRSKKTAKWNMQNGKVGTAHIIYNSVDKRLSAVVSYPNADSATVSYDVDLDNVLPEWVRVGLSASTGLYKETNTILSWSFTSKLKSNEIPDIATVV

Molecules are shown by their SMILES. Activity calls are given as the source filed them.

Chain of Albumin (Bos taurus) (P02769 whole entry, looked up): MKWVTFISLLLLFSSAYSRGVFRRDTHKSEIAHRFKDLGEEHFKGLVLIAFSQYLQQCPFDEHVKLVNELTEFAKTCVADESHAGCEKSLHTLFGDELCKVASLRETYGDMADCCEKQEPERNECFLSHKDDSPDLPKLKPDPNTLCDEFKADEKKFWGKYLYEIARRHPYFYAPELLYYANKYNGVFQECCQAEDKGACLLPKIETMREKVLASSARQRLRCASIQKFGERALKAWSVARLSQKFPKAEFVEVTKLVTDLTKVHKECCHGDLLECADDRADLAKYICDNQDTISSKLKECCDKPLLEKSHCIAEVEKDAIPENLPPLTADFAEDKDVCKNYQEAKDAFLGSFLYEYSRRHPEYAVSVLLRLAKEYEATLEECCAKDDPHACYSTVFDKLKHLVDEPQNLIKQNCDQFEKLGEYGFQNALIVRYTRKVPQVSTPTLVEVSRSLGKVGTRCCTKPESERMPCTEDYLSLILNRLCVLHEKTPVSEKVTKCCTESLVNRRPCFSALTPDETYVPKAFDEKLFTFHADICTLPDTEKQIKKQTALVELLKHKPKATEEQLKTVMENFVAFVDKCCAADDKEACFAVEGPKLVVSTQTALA

Take `COCCOC(=O)N1C(=O)[C@@]2(c3cc(C#Cc4ccc(OC)cc4)ccc31)[C@H](C(=O)NC[C@H](O)c1ccccc1)[C@H]1C(=O)O[C@H](c3ccccc3)[C@H](c3ccccc3)N1[C@@H]2c1ccc(O)cc1`: the composite z-score was 0.872 in experiment [1]; 0.887 in [3]; 0.0624 in [4]; -0.0377 in experiment [5]; -0.0816 in experiment [6]; 0.875 in [7]. Also, the composite z-score is 0.369 in [8]; 1.37 in experiment [9]; 0.931 in [10]; 0.148 in experiment [11]; 0.236 in experiment [13]; -0.154 in [14]. Besides, the composite z-score in experiment [15] came to 0.441; in experiment [16] it was 1.7; in experiment [17] it was 1.48; in experiment [18], 1.29; in experiment [19] it was 0.806; in experiment [20], 1.16. The same compound had a z-score in [2] of -1.45. The composite Z-score in experiment [12] was 0.552 (inactive).
Take `C#CCNC(=O)[C@H](Cc1ccccc1)NC(=O)[C@@H](N=[N+]=[N-])C(C)C`: the composite z-score is 0.902 in experiment [1]; 0.69 in [3]; 0.222 in [4]; -0.217 in experiment [5]; -0.117 in experiment [6]; -0.262 in experiment [7]. Also, the composite z-score in experiment [8] was 0.221; in [9], 0.455; in experiment [10], 0.96; in experiment [11], 0.51; in experiment [13] it was -0.0431; in experiment [14], -0.134. Moreover, the composite z-score in [15] came to 0.179; in [16], 0.88; in experiment [17], 0.0338; in [18], 1.01; in experiment [19] it was 0.747; in experiment [20], 0.584. For the same compound, the z-score in [2] is 0.965. In experiment [12], the composite Z-score was -0.197 (inactive).
`C=C(CCCC)C(=O)CC[C@@H](OC(=O)c1cccnc1)c1ccccc1OCCO`: the composite z-score in experiment [1] is -0.266; in [3], -0.0055; in experiment [4], -1.11; in [5], -1.07; in experiment [6], -0.091; in [7], -0.138. Besides, the composite z-score was -0.117 in experiment [8]; 0.684 in experiment [9]; 0.583 in [10]; -0.326 in experiment [11]; 0.1 in experiment [13]; -0.0804 in experiment [14]. In addition, the composite z-score in [15] was 0.406; in [16], -0.256; in experiment [17], 0.377; in experiment [18], 0.44; in [19], 0.515; in [20], -1.51. This compound had a z-score in experiment [2] of -3.05. For the same compound, in experiment [12], the composite Z-score is 0.589 (inactive).
For the compound `COc1ccc([Si](C)(C)[C@H]2[C@H](CCn3cc(CCO)nn3)O[C@@]3(C(=O)N(Cc4ccc(N5C(=O)c6cccc7cccc5c67)cc4)c4ccccc43)[C@@H]2C)cc1`, the composite z-score in experiment [1] was 1.4; in [3] it was 0.691; in experiment [4], 0.778; in experiment [5], 0.487; in [6], -0.117; in experiment [7] it was 0.0121. Moreover, the composite z-score in experiment [8] is 0.298; in [9] it was 0.537; in [10] it was 1.08; in experiment [11], 0.627; in [13], 0.0996; in experiment [14], -0.14. Besides, the composite z-score in experiment [15] was 0.345; in experiment [16] it was 1.04; in [17], 0.303; in experiment [18], 1.29; in [19] it was 0.628; in experiment [20], 0.962. The compound also gave a z-score in experiment [2] of -5.13. In addition, the composite Z-score in [12] is -0.777 (inactive).
Regarding `C=CC1c2cc(O)c(OC)cc2CCN1Cc1sc2ccccc2c1Cl` (stereo not given), the composite z-score in [1] was 1.38; in experiment [3] it was 0.0792; in experiment [4] it was 0.248; in [5] it was 0.237; in experiment [6] it was -0.107; in [7], 0.0796. The composite z-score is -0.0132 in experiment [8]; 0.47 in [9]; 1.47 in [10]; 0.854 in experiment [11]; 0.177 in experiment [13]; -0.0772 in [14]. The composite z-score in experiment [15] was 0.79; in experiment [16] it was 1.46; in experiment [17] it was 0.381; in experiment [18] it was 0.807; in experiment [19], 0.575; in experiment [20], 0.859. The compound also came in with a z-score in experiment [2] of -1.78. In experiment [12], the composite Z-score was -0.967 (inactive).
Regarding `O=C1O[C@@H](c2ccccc2)[C@@H](c2ccccc2)N2[C@@H](c3ccccc3OCCO)[C@]3(C(=O)Nc4ccc(C#CCCO)cc43)[C@@H](C(=O)N3CCN(c4ncccn4)CC3)[C@H]12`, the composite z-score in experiment [1] is 1.39; in experiment [3] it was -0.0407; in experiment [4], 1.15; in experiment [5], 0.27; in [6], -0.096; in [7] it was -0.16. For the same compound, the composite z-score in [8] is -0.332; in [9], 0.744; in experiment [10], 1.23; in experiment [11], 0.717; in experiment [13], 0.0208; in experiment [14], -0.0811. Moreover, the composite z-score in experiment [15] was 0.298; in experiment [16], 2.09; in experiment [17] it was 0.176; in experiment [18] it was 1.19; in experiment [19], 0.0179; in experiment [20] it was 1.12. Besides, the z-score in experiment [2] is -1.71. Moreover, in experiment [12], the composite Z-score is 1.37 (inactive).

These data come from PubChem BioAssay.
